From the supplement of paper PMC11732987, “Enantioselective OTUD7B fragment discovery through chemoproteomics screening and high-throughput optimisation” (Communications Chemistry, 2025)

Assays:
Assay in all cases: log2 ratio of Biotin-Ahx-Ub-VS probe labelling (fragment/DMSO); higher = less target engagement (more negative = stronger competition), active = hit call of the paper (q ≤ 0.05, log2 ratio ≤ -1)
Conditions in all cases: compound concentration: 200 uM; treatment time: 3 h
[1] = target: T1, USP42 (UniProt Q9H9J4)
T1 sequence (whole entry): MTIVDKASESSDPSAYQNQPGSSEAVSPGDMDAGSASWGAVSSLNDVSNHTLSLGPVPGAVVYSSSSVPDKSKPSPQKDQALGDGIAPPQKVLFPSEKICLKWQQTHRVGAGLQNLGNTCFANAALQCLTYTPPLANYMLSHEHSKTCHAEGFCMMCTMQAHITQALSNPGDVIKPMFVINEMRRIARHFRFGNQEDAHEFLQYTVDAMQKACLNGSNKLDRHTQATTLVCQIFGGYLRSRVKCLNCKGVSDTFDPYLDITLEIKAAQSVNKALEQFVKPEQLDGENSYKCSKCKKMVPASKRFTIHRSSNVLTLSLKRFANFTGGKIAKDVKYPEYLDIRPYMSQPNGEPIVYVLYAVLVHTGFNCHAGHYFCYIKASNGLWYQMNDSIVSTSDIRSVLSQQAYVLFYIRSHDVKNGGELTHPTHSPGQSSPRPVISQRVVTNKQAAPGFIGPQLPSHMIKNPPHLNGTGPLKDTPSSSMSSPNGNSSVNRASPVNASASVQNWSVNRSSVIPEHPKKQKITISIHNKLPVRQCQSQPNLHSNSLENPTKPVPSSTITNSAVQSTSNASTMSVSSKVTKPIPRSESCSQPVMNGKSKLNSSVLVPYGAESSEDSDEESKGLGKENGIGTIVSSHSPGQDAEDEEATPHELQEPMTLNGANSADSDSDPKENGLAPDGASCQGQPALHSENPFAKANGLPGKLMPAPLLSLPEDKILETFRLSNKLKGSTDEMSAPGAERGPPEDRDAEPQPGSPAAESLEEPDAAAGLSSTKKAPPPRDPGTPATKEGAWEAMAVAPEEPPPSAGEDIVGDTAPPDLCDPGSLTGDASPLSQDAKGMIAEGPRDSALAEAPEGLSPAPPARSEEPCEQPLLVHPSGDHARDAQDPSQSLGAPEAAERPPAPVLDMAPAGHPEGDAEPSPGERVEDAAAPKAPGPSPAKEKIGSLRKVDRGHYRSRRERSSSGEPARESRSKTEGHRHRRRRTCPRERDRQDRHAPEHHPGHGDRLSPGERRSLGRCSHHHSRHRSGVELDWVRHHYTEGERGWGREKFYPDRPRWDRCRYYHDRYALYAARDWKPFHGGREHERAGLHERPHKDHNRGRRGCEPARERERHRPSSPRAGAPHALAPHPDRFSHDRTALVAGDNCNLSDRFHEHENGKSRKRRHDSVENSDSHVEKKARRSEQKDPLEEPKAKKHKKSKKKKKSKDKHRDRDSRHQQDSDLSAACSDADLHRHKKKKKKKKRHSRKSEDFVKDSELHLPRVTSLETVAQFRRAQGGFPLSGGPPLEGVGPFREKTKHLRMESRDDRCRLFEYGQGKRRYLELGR
Procedure, shortened: (§1)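 Triplicate samples of HEK293T lysate, 495 µg each, received fragment at 200 µM or vehicle for 3 h, followed by Biotin-Ahx-Ub-VS (0.5 µM final) for 1 h. After NeutrAvidin enrichment of labelled DUBs and LysC/trypsin digestion, peptides were run by diaPASEF LC-MS/MS. The values are average log2 fragment/vehicle ratios from global-median-normalised Spectronaut label-free quantities, tested by unpaired t-test on proteins having ≥2 unique peptides.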

[2] = target: USP46 (UniProt P62068)
Procedure, shortened: as §1

[3] = target: T2, USP47 (UniProt Q96K76)
T2 sequence (whole entry): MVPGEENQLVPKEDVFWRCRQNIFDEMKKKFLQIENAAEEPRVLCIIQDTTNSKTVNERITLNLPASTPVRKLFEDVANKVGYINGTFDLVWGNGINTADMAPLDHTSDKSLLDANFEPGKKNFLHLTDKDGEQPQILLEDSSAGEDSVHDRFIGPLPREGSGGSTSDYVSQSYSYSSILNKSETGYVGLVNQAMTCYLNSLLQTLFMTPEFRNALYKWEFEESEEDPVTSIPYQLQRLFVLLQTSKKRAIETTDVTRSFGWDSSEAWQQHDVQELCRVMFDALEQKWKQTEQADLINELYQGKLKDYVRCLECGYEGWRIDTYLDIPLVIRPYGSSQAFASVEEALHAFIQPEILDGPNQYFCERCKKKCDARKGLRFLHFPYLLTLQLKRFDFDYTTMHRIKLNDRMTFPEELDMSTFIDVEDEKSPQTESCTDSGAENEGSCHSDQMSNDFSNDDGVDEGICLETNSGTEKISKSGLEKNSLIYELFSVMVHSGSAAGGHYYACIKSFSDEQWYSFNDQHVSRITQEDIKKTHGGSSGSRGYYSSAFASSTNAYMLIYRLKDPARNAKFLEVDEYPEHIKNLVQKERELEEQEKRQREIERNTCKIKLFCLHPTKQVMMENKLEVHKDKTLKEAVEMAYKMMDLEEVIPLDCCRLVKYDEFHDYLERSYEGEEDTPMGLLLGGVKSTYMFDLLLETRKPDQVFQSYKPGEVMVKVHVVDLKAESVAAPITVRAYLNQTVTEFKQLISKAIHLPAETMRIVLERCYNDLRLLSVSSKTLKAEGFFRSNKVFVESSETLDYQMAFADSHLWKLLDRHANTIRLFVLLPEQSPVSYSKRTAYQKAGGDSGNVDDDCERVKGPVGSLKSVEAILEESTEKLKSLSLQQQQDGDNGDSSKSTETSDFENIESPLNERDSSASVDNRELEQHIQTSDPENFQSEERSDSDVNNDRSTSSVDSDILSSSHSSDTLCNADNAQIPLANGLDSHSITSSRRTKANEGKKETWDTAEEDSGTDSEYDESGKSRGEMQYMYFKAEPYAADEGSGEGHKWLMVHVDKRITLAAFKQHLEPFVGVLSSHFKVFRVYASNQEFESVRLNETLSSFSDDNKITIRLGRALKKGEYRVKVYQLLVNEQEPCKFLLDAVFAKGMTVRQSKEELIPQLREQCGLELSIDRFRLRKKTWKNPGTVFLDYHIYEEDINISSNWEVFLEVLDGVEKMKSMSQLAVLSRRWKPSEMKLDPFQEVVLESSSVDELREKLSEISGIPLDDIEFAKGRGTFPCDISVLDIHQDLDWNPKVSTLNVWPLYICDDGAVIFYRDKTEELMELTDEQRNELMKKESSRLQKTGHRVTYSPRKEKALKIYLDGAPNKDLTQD
Procedure, shortened: as §1

[4] = target: T3, USP48 (UniProt Q86UV5)
T3 sequence (whole entry): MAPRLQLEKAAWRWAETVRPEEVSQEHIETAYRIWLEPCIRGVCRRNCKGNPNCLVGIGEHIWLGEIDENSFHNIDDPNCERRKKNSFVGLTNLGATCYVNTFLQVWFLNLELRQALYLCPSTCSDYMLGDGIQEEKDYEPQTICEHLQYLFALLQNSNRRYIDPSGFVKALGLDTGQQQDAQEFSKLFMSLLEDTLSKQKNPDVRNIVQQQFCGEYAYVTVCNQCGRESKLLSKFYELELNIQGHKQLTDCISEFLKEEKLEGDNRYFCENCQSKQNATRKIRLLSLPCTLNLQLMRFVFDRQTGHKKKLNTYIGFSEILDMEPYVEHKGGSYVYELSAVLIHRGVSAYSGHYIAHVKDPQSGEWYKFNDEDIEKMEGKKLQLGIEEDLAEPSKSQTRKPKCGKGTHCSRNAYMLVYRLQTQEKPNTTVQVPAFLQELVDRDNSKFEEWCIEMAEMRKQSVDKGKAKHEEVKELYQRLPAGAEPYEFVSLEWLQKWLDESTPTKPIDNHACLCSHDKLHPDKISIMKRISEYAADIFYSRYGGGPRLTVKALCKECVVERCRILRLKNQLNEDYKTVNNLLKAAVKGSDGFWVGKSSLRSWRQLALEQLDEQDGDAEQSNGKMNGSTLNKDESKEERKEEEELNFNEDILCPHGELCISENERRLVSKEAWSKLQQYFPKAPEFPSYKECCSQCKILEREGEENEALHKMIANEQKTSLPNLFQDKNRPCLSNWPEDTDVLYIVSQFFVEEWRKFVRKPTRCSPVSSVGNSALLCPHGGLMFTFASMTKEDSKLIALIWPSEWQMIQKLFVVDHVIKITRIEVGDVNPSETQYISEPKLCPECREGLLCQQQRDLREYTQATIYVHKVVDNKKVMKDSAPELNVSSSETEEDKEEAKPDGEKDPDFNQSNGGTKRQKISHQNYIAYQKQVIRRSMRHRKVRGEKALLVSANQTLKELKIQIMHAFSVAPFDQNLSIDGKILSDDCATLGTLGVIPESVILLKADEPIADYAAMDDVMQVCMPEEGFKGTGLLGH
Procedure, shortened: as §1

[5] = target: T4, USP5 (UniProt P45974)
T4 sequence (whole entry): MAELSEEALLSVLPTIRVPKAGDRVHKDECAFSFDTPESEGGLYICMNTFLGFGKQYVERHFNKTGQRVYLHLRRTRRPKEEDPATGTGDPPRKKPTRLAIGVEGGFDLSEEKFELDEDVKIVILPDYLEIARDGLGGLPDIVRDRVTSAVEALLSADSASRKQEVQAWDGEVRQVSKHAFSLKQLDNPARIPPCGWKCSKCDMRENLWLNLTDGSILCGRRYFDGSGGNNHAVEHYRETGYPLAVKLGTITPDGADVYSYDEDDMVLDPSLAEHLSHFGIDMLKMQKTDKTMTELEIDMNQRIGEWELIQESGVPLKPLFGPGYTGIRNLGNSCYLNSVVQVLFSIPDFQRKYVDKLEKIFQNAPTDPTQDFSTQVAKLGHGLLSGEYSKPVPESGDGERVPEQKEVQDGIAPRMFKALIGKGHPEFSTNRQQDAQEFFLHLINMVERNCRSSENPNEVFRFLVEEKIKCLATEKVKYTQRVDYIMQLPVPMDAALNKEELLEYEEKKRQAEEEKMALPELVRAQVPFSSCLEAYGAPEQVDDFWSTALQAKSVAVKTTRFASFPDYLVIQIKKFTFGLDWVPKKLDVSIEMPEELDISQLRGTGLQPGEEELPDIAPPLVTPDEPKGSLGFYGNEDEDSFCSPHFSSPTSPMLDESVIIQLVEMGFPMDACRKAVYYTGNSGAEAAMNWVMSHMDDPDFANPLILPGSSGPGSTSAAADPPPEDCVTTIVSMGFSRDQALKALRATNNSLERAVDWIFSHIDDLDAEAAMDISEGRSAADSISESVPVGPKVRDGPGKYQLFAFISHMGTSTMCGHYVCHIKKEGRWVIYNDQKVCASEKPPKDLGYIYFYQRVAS
Procedure, shortened: as §1

[6] = target: USP54 (UniProt Q70EL1)
Procedure, shortened: as §1

[7] = target: USP7 (UniProt Q93009)
Procedure, shortened: as §1

[8] = target: T5, USP8 (UniProt P40818)
T5 sequence (whole entry): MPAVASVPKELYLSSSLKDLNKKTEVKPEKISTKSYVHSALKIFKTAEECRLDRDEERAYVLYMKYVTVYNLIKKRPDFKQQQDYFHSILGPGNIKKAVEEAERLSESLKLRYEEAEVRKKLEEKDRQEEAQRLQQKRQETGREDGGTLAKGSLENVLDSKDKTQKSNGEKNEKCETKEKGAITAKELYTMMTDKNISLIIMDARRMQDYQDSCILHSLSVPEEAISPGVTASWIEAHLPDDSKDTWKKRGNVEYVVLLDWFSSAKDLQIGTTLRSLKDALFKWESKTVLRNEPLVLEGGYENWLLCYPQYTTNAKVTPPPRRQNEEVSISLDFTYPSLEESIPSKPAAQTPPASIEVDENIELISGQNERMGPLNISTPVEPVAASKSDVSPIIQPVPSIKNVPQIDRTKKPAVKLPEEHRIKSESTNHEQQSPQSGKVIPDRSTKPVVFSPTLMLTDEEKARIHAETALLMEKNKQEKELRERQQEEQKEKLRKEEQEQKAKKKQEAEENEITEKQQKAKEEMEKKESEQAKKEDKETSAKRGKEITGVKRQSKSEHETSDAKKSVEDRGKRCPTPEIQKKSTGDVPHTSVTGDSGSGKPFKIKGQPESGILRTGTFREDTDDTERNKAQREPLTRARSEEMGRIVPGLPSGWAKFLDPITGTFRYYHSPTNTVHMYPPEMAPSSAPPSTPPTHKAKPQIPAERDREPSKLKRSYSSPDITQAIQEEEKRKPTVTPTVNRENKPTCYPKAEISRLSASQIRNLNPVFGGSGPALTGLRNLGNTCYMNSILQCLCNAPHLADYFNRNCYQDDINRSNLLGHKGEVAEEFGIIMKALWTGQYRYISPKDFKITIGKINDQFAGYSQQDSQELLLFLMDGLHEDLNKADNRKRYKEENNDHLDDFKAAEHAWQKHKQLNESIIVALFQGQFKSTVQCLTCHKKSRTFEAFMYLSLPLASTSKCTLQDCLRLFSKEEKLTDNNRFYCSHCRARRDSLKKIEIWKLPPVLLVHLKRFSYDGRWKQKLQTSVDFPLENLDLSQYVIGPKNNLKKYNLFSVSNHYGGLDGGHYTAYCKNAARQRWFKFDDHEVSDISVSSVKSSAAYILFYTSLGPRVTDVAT
Procedure, shortened: as §1

[9] = target: USP9X (UniProt Q93008)
Procedure, shortened: as §1

[10] = target: UniProt O00487
Procedure, shortened: as §1

Measured: log2 ratio of Biotin-Ahx-Ub-VS probe labelling

Sequence of USP7 (Q93009 whole entry, looked up): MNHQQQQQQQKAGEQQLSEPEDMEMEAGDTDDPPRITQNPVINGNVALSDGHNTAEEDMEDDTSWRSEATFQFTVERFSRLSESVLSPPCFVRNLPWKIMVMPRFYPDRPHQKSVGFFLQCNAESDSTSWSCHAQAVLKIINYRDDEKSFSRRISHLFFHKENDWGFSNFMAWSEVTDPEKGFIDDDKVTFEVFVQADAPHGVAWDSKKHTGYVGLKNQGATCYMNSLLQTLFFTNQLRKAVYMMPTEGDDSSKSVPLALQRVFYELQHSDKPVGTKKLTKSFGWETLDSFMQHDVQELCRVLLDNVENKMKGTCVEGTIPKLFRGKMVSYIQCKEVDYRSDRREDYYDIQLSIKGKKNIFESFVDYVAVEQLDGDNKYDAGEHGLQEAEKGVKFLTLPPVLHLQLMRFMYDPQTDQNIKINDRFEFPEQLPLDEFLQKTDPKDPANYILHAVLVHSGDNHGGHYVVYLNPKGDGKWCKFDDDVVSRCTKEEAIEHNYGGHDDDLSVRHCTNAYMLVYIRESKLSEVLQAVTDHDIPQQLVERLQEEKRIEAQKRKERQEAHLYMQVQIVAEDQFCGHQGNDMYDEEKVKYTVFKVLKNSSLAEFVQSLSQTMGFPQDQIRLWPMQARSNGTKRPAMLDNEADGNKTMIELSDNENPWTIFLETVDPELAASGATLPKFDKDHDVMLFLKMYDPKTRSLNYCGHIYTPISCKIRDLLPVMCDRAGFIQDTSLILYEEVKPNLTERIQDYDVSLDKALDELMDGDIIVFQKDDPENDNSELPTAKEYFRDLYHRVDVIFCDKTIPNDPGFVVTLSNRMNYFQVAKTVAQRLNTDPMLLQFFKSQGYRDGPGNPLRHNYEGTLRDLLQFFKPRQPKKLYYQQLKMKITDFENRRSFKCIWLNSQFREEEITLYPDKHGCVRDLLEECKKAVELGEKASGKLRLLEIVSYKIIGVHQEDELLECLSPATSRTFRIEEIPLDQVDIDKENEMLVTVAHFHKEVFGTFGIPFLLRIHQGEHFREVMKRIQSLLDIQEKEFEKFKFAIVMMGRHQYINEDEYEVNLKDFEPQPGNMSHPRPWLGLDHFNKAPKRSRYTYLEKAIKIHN
Sequence of USP46 (P62068 whole entry): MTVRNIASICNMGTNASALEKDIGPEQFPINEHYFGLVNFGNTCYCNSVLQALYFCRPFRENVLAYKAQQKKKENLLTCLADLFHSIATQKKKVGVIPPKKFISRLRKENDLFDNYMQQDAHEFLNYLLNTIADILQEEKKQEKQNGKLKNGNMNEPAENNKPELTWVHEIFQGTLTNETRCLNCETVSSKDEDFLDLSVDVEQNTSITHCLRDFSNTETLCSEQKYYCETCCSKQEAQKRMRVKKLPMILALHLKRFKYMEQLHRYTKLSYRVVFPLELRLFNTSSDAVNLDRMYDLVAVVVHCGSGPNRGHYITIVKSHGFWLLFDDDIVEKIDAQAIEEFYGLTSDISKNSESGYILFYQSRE
Sequence of USP54 (Q70EL1 whole entry): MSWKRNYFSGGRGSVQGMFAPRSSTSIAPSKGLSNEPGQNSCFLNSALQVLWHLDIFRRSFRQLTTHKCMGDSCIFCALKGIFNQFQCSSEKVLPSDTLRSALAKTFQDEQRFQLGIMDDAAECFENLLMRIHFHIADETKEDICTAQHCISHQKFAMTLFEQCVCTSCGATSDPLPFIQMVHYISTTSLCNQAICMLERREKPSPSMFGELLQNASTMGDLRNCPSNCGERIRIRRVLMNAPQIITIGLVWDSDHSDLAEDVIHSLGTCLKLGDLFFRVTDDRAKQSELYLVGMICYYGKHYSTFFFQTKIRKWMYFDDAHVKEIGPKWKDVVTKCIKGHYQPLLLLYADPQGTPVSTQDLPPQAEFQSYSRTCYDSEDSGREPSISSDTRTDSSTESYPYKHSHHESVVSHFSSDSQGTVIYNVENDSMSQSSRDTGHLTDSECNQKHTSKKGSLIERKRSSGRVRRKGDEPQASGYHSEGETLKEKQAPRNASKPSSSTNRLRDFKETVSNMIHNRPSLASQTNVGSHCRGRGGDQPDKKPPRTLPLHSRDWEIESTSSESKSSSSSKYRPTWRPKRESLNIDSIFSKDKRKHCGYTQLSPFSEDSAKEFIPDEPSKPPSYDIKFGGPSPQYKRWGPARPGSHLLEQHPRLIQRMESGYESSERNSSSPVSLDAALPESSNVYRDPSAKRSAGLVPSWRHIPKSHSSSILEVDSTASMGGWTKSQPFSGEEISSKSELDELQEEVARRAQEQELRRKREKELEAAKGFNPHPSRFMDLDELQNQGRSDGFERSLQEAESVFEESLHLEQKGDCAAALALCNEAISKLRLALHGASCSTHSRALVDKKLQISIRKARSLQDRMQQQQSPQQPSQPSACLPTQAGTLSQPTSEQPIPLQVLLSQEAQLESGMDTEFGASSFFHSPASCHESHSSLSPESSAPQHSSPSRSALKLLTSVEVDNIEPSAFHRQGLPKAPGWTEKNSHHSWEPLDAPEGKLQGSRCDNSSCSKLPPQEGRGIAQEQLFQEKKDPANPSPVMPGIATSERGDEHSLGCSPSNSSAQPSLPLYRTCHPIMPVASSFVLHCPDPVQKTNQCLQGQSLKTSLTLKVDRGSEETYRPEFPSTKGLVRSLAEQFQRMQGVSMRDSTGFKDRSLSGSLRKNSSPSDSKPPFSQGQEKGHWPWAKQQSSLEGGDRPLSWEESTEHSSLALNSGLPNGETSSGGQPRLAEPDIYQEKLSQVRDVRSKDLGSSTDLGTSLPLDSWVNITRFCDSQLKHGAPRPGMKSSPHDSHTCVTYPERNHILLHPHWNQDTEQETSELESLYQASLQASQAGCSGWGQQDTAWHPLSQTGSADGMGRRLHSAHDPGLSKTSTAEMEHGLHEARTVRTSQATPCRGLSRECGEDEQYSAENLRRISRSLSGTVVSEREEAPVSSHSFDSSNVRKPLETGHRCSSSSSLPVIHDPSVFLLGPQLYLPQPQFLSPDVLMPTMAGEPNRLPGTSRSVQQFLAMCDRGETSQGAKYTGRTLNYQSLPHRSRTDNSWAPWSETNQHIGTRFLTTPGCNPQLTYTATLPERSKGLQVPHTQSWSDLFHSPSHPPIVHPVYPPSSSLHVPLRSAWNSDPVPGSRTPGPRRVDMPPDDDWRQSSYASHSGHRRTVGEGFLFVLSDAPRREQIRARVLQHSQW
Sequence of UniProt O00487 (O00487 whole entry): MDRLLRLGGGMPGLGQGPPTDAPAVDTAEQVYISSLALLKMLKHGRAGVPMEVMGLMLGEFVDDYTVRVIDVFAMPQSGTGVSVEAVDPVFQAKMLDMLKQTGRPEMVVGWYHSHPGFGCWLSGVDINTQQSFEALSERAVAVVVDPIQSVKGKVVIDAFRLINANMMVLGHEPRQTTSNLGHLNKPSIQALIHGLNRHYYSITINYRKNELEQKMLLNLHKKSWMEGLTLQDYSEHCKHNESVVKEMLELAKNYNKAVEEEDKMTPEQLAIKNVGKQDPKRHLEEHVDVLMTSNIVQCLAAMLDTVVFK

COc1ccc(Cl)cc1NC(=O)CCl
inactive: [1] 0.21 | [2] -0.265 | [3] -0.266 | [4] -0.394 | [5] -0.409 | [6] 0.0369 | [7] -0.593 | [8] -0.171 | [9] -0.48 | [10] -0.298
